Experimental data from PubChem BioAssay (NCI).
The panel holds about 83,000 compounds, 20% with a hit somewhere; the sample as a whole holds those more often.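 Values shown are percent growth following 48 h exposure of cells in 96-well plates to a single concentration of compound; below 10 was considered active.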 Values without a mark were called inactive. Calls of active or inactive are those of the source.

tested on: MCF7 breast; assay: NCI-60 one-dose screen, 48 h (100 = growth as untreated, 0 = no growth, -100 = all killed); details: 10 µM

| Structure (SMILES) | growth |
| --- | --- |
| NS(=O)(=O)Oc1ccc(NC(=O)C2CCCCCC2)cc1 | 97.7% |
| O=C(CSc1nnc(-c2cccnc2SCc2ccccc2)o1)Nc1nc(Cl)cc(Cl)n1 | 92% |
| O=C1/C=C/[C@@H](O)[C@@H]2C[C@@H](O)C[C@H]2/C=C/CCC[C@H](CCc2ccc(NC(=S)Nc3ccc4c(c3)C(=O)OC43c4ccc(O)cc4Oc4cc(O)ccc43)cc2)O1 | -5.59% (active) |
| O=C(CCl)Nc1ccc(Cc2ccc(NC(=O)CCl)cc2)cc1 | 1.46% (active) |
| Cc1cc(Cl)ccc1Nc1nc(C(F)(F)F)ccc1C(=O)N/N=C/c1c(Cl)cccc1Cl | 7.7% (active) |
| COc1ccc2c(c1)C(=O)/C(=C/c1ccc([N+](=O)[O-])o1)O2 | -18.7% (active) |
| S=C(SSC(=S)N(c1ccccc1)c1ccccc1)N(c1ccccc1)c1ccccc1 | 98.8% |
| CC(C)=CCC/C(C)=C/CC/C(C)=C/CC/C=C(\C)CC/C=C(\C)CCC(=O)Nc1ccn(C2OC(CO)C(O)C2(F)F)c(=O)n1 (centres undefined) | 21.8% |
| c1ccc(/C(=N\Nc2ccc3ccccc3n2)c2ccccn2)cc1 | 12.2% |
| c1ccc(CSc2ncccc2-c2nnc(SCCN3CCOCC3)o2)cc1 | 94.9% |
| CN(C)c1ncnc2c1nnn2C1OC(CO)C(O)C1O (centres undefined) | 6.74% (active) |
| COc1ccccc1/C=N\N/C(N)=N\N=C\c1ccccc1OC | 11.3% |
| COc1cc(/C=C/c2cc(/C=C/c3ccc(O)c(OC)c3)nc(N)n2)ccc1O | 7.59% (active) |
| O=C(/C=C/c1cccc(B(O)O)c1)c1cccc(B(O)O)c1 | 0.092% (active) |
